Assay [1] can be described thus: AP1 Signaling Pathway (AID 357; active = well fitted curve in either direction with a large enough effect, not every such curve was filed as active;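 also: ME-180 reporter cells stimulated with EGF at its EC50 level; % is scaled to controls: 0 for no effect and ±100 for the full control effect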). The following applies: ME-180 AP-1-bla reporter, EGF-induced, beta-lactamase ratio, 5 h. Put shortly:
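First, ME-180 AP-1-bla cells were cultured overnight at 37 °C in low-serum Opti-MEM. Next, titrated compounds with EC50 EGF were incubated 5 hours. Finally, CCF4 was added for 2.5 hours and the 460/530 nm ratio recorded.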

Assay [2] can be described thus: NFAT Signaling Pathway (AID 444; active = well fitted curve in either direction with a large enough effect, not every such curve was filed as active;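 also: carbachol stimulus at about its EC50 of 1 µM final; % is scaled to controls: 0 for no effect and ±100 for the full control effect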). The following applies: Jurkat NFAT-bla M1, carbachol, beta-lactamase ratio, 5 h. Put shortly:
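Jurkat cells carrying an NFAT-driven β-lactamase reporter and co-transfected muscarinic M1 receptor were treated with compound plus carbachol (1 uM final, an EC50 level) for 5 h at 37 °C. CCF4 loading followed for 1 h at RT; 460/530 nm ratio gave %activity.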

Assay [3] can be described thus: Stat Signaling Pathway (AID 446; active = well fitted curve in either direction with a large enough effect, not every such curve was filed as active;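 also: ME-180 cervical cancer cells given 40 pM IL-6 alongside compound; SIE-controlled beta-lactamase reporter measured as 460/530 nm FRET emission ratio; % is scaled to controls: 0 for no effect and ±100 for the full control effect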). The conditions noted are these: ME-180 (cervical carcinoma) SIE beta-lactamase reporter, IL-6 stimulated, 5 h. Put shortly:
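FRET read-out (405 nm excitation, 460/530 nm emission) of a beta-lactamase reporter under a STAT-inducible element in ME-180 cervical carcinoma cells. Cells with compound receive 40 pM IL-6 for 5 h. Values are normalised to AC90 stimulation and AC90 JAK-inhibitor controls.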

In assay [4] the target is Glucocorticoid receptor (Homo sapiens) (UniProt P04150). The experiment in a line: GR-GFP Redistribution (AID 450;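 active = compounds whose dose series gives a full or clear partial fitted curve of increased nuclear translocation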; also: potency is read from the fitted curve at half-maximal effect). The following applies: U2OS GR-GFP nuclear translocation, laser cytometry, 2 h.
Assay [5] has the same target. Put plainly: GR-EFC Redistribution (AID 451; calls by dose curve; also: potency is read from the fitted curve at half-maximal effect). The following applies: CHO-K1 GR-EFC translocation, beta-gal luminescence, 2 h. Put shortly:
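CHO-K1 cells stably expressing nuclear-localized β-gal enzyme acceptor and GR fused C-terminally to the enzyme donor fragment; ligand-driven nuclear translocation restores β-gal by complementation. Compounds titrated up to 46 uM final, 2 h at 37 °C; luminescence read.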

In assay [6] the target is Mitogen-activated protein kinase 10 (Mus musculus) (UniProt Q61831). Put plainly: JNK3 AlphaScreen Assay (AID 530; active = well fitted curve in either direction with a large enough effect, not every such curve was filed as active;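 also: kinase came from lysate of stimulated human HepG2 cells; % is scaled to controls: 0 for no effect and ±100 for the full control effect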). The conditions noted are these: JNK3 lysate, c-Jun phosphorylation; series mostly up to 57.1 µM. The gist of the method: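 Phosphorylation of biotinylated GST-cJun(1-79) at Ser73 is measured by AlphaScreen proximity luminescence. Enzyme is JNK3 in HepG2 lysates activated with interleukin-1beta and tumor necrosis factor alpha; ATP is 10 uM final.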

Assay [7] deals with 3',5'-cyclic-AMP phosphodiesterase 4B (Homo sapiens) (UniProt Q07343). Put plainly: qHTS Assay for Inhibitors of PDE-IV (AID 607; active = well fitted activation curve with a large enough effect in the main read-out, with a control signal flat, not every such curve was filed as active; also: % of control where 0% means no effect). The conditions noted are these: HEK293 ACTOne CNG channel cells, membrane potential fluorescence; series mostly up to 22.9 µM. Put shortly: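 Cell-based read-out of cAMP via a modified cyclic nucleotide-gated channel and membrane potential dye (535/590 nm) in HEK293 cells expressing PDE4 endogenously. Compounds tested up to 22.9 uM final; 100 uM RO 20-1724 reference.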
On the technique in general: qHTS replaces the single test concentration by a dilution series.

For assay [8], the target named is Guanine nucleotide-binding protein G(i) subunit alpha-1 (Homo sapiens) (UniProt P63096). The experiment in a line: qHTS Assay for Inhibitors of RGS12 GoLoco Motif Activity (Green Fluorophore) (AID 879).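 Also: 0% = labeled peptide with Gαi1 and full inhibition = labeled peptide alone without protein; negative values mean loss of peptide binding seen as reduced polarization.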 The conditions noted are these: Galphai1/FITC-RGS12 GoLoco peptide, fluorescence polarization; series mostly up to 57.1 µM. Put shortly: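 A drop in FITC polarization marked displacement of the FITC-tagged RGS12 GoLoco peptide (10 nM) from Gαi1 (50 nM). Compounds were incubated 10 min at room temperature in Tris pH 7.5 buffer containing 150 mM NaCl, 0.1 mM GDP and 0.05% NP40; unlabeled peptide titration served as control.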

For assay [9], the target named is Pyruvate kinase (Leishmania mexicana) (UniProt Q27686). The experiment in a line: qHTS Validation Assay for Inhibitors of Leishmania Mexicana Pyruvate Kinase (AID 945).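 Also: 0% = DMSO only neutral control wells.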 The following applies: purified L. mexicana pyruvate kinase, enzyme activity, E451W mutant enzyme; series mostly up to 57.5 µM. The gist of the method:
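Luminescent ATP detection (PKLight) after a 1 h room-temperature reaction of 0.2 nM LmPYK E451W mutant with 0.5 mM PEP and 0.1 mM ADP at pH 7.2. Activity is normalized to DMSO-only control wells.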

Assay [10] deals with Pyruvate kinase PKM (Homo sapiens) (UniProt P14618). Put plainly: qHTS Assay for Activators of Human Muscle Pyruvate Kinase (AID 954; active = well fitted curve in the direction sought with a large enough effect, not every such curve was filed as active;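 also: 0% = uninhibited enzyme and -100% = no enzyme or full thiadiazolimine inhibition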). The conditions noted are these: purified human muscle pyruvate kinase, luciferase-coupled luminescence, 1 h; series mostly up to 57.5 µM. The gist of the method: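 ATP production by PKM2 detected via luciferase luminescence after 1 h room-temperature reaction (0.1 nM enzyme, PEP at Km 0.5 mM, ADP 0.1 mM, pH 7.2 imidazole buffer). Inhibition scaled to no-enzyme control; activation referenced to 0.3 nM enzyme wells.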

Assay [11] addresses alpha-glucosidase (Oryza sativa, rice) (UniProt Q653V4). Put plainly: Counterscreen for Glucocerebrosidase Inhibitors: qHTS Assay for Rice alpha-Glucosidase at pH 5.0 (AID 997).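 Also: 0% = full activity with enzyme and -100% = basal without enzyme.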 The following applies: rice alpha-glucosidase enzyme activity; series mostly up to 76.9 µM. Put shortly:
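Endpoint fluorogenic assay at pH 5.0: compounds (0.7 nM to 77 uM) titrated against 4 nM rice enzyme and 400 uM 4-MU-alpha-glucoside for 20 min at room temperature; NaOH/glycine stop, read ex 365/em 440 nm, Hill-fitted AC50.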
(A counterscreen serves to expose hits that act by an unwanted route or on another target.)

Assay [12] in a line: qHTS Assay for Lipid Storage Modulators (AID 1519; calls by dose curve). The following applies: Drosophila S3 cells, BODIPY lipid droplet/cell ratio, laser cytometry, cells loaded with oleic acid; for activity change, negative = inhibition: at 25.7 µM (top of the series). Put shortly: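 Cells seeded at 5,000 per well were treated with compounds over a concentration series and loaded with oleic acid (400 uM, as added). Lipid droplet fluorescence (488 nm excitation, 500-530 nm channel) was read by laser-scanning cytometry and normalized to 20 uM Triacsin C.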

Assay [13] deals with ATP-dependent 6-phosphofructokinase (Trypanosoma brucei brucei) (UniProt O15648). Put plainly: qHTS Assay to Find Inhibitors of T. brucei phosphofructokinase: hit validation (AID 492961). The conditions noted are these: T. brucei PFK, ADP-Glo luminescence; series mostly up to 24.3 µM. Put shortly: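 Reaction: 0.1 M triethanolamine pH 8.0, 5 mM MgCl2, F6P 0.5 mM, ATP 0.1 mM, PFK 1.25 nM, 45 min RT. Read-out: ADP-Glo luminescence. Analysis: concentration-response fits, classed by r2 and efficacy.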

Assay [14] deals with Ubiquitin carboxyl-terminal hydrolase 1 (Homo sapiens) (UniProt O94782). The experiment in a line: Inhibitors of USP1/UAF1: Pilot qHTS (AID 504865).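 Also: rhodamine fluorescence freed from ubiquitin-rhodamine substrate followed over time; top concentration of the series differs between compounds; % is scaled to controls: 0 for no effect and ±100 for the full control effect; nearly all actives have a fitted effect of over 35% in size.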 The following applies: purified USP1/UAF1, Ub-rhodamine cleavage fluorescence; series mostly up to 54.9 µM. The gist of the method:
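1nM USP1/UAF1 + cpd, 15 min RT; start w/ Ub-Rho 150nM final; kinetic FL 480/540 nm, 6 reads q60 s. Buffer 50mM HEPES pH 7.8, 0.5mM EDTA, 1mM TCEP, 0.01% Tween-20, 0.1 mg/ml BSA.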

The target of assay [15] is Luciferin 4-monooxygenase (Photinus pyralis) (UniProt P08659). Put plainly: Biochemical firefly luciferase enzyme assay for NPC (AID 624030).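 Also: purified P. pyralis luciferase at 10 nM with luciferin and ATP substrate; 0% = DMSO and -100% = full luciferase inhibition by PTC124 control; nearly all actives have a fitted effect of over 70% in size.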 The following applies: purified P. pyralis luciferase, luminescence, 5 min; series mostly up to 58.6 µM. The gist of the method: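 Counter-screen for direct inhibition of the luciferase enzyme by approved-drug library compounds, run at 10 nM enzyme in 50 mM Tris acetate (final). Luminescence was read within 5 min of enzyme-buffer addition and normalized to PTC124 versus DMSO (0%).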

A short description of assay [16]: qHTS profiling for inhibitors of Plasmodium falciparum proliferation (AID 504749). Also: nearly all actives have a fitted effect of over 60% in size. Also: potency is read from the fitted curve at half-maximal effect.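 As to activity, negative = inhibition: 0% = DMSO vehicle and full inhibition = artemisinin control.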 The following applies: P. falciparum in erythrocytes, SYBR Green DNA, 72 h. The gist of the method:
(§1)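 Quantitative HTS: compounds pinned into medium, infected erythrocytes added (0.3% parasitemia, 2.5% hematocrit), 72 h culture at 37 C under 5% CO2. Saponin/Triton lysis with SYBR Green I, overnight RT, then fluorescence read.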

Assay [17] deals with AS120. Described as above. The following applies: P. falciparum in erythrocytes, SYBR Green DNA, 72 h; series mostly up to 28.7 µM. Put shortly:
as §1

In assay [18] the test system is CP238. Described as above. The following applies: P. falciparum in erythrocytes, SYBR Green DNA, 72 h; series mostly up to 12.8 µM. Put shortly: as §1
The test system of assay [19] is FAB9. The assay is described as above. The conditions noted are these: P. falciparum in erythrocytes, SYBR Green DNA, 72 h; series mostly up to 12.8 µM. The gist of the method:
as §1

The target of assay [20] is Cytochrome P450 1A2 (Homo sapiens) (UniProt P05177). Put plainly: p450-cyp1a2 (AID 410; calls by dose curve). The following applies: recombinant CYP1A2, luciferin-ME demethylation, luminescence; series mostly up to 57 µM. Put shortly:
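O-Demethylation of luciferin 6' methyl ether by human CYP1A2 is monitored as luciferase luminescence. Substrate sits at Km (100uM); enzyme is 20nM. Values are scaled to 57 uM furafylline as maximal inhibition.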

[21] abbreviates: measured here: cell count channel max response.
[22] abbreviates: measured here: lipid channel max response.

Each structure is given as a SMILES string. Several values for one entry are separate records, joined by “and”; a condition that tells them apart may be missing. Equal values may be shown once. Results filed as inconclusive are left out. Activity calls are given as the source filed them. Unless noted, calls follow the shape of the dose curve; as a rule, active = well fitted curve in the direction sought with a large enough effect; inconclusive = small, poorly fitted or top-dose-only effect, or another doubt; inactive = no such curve, though single readings can be large; an effect the other way counts as inactive or inconclusive.

3',5'-cyclic-AMP phosphodiesterase 4B (Homo sapiens), sequence (Q07343 whole entry, looked up): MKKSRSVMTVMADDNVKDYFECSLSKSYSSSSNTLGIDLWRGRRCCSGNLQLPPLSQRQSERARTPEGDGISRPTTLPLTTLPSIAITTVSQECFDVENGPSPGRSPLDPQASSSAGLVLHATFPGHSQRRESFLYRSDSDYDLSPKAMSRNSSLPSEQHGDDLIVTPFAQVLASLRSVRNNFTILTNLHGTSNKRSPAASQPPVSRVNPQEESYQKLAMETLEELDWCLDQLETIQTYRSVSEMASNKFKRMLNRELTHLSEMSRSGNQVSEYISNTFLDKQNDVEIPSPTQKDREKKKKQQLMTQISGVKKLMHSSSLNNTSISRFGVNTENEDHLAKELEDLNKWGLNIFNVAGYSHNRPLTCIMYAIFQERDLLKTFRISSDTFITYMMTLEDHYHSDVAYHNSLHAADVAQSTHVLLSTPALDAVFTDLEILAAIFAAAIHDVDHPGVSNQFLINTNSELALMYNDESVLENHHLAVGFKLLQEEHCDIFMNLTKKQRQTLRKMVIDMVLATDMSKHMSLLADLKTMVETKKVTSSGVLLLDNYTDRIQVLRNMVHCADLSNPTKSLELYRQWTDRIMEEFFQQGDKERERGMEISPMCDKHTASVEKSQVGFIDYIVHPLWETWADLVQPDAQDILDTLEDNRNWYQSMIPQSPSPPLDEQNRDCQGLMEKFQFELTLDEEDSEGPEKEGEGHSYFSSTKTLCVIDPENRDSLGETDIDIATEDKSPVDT
Glucocorticoid receptor (Homo sapiens), sequence (P04150 whole entry, looked up): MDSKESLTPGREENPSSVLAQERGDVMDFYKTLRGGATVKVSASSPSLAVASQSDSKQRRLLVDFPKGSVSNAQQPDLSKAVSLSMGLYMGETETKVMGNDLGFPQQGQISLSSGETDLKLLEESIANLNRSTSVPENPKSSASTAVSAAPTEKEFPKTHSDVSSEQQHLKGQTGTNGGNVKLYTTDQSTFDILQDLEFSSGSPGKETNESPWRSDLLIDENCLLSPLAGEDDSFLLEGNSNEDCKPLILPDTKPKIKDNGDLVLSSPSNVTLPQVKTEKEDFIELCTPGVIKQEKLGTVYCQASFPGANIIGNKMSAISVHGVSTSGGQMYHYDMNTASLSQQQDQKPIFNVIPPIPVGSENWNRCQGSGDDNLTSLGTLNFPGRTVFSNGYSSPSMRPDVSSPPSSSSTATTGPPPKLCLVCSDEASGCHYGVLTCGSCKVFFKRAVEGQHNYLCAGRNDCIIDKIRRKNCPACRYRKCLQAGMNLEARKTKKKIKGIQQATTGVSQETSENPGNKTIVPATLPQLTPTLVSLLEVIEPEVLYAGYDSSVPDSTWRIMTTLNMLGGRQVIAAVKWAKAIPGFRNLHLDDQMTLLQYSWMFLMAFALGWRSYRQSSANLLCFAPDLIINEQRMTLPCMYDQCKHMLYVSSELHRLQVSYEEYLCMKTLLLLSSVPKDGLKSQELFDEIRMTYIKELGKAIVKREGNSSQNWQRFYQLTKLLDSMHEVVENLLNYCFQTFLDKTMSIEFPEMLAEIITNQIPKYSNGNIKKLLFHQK
Luciferin 4-monooxygenase (Photinus pyralis), sequence (P08659 whole entry, looked up): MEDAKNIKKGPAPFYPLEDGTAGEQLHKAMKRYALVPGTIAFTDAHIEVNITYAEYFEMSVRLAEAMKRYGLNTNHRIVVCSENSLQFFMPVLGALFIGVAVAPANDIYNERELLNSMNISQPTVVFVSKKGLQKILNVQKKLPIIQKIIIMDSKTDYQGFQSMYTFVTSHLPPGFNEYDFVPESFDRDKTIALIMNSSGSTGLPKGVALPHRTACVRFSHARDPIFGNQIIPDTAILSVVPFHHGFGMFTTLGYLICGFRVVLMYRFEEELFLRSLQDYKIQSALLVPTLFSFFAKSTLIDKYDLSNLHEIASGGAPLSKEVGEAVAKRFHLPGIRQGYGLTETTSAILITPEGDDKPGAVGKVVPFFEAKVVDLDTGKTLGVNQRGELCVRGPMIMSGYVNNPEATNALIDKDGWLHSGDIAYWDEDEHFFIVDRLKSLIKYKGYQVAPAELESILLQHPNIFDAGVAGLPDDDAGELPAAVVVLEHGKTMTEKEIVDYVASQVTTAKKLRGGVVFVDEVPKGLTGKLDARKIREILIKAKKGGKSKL
Pyruvate kinase (Leishmania mexicana), sequence (Q27686 2-499 E452W): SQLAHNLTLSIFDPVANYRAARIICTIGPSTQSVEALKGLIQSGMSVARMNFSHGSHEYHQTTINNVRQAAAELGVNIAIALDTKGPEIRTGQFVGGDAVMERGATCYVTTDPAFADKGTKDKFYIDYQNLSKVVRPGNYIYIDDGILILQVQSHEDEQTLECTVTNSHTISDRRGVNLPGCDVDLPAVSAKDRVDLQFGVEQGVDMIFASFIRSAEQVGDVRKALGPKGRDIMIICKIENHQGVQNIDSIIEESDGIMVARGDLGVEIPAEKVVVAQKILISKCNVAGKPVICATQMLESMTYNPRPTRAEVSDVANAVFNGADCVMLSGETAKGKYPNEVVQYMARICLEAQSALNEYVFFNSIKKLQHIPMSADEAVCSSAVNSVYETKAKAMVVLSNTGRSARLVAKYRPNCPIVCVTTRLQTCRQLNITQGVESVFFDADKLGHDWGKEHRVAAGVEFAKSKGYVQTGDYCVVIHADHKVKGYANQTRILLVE
Ubiquitin carboxyl-terminal hydrolase 1 (Homo sapiens), sequence (O94782 whole entry, looked up): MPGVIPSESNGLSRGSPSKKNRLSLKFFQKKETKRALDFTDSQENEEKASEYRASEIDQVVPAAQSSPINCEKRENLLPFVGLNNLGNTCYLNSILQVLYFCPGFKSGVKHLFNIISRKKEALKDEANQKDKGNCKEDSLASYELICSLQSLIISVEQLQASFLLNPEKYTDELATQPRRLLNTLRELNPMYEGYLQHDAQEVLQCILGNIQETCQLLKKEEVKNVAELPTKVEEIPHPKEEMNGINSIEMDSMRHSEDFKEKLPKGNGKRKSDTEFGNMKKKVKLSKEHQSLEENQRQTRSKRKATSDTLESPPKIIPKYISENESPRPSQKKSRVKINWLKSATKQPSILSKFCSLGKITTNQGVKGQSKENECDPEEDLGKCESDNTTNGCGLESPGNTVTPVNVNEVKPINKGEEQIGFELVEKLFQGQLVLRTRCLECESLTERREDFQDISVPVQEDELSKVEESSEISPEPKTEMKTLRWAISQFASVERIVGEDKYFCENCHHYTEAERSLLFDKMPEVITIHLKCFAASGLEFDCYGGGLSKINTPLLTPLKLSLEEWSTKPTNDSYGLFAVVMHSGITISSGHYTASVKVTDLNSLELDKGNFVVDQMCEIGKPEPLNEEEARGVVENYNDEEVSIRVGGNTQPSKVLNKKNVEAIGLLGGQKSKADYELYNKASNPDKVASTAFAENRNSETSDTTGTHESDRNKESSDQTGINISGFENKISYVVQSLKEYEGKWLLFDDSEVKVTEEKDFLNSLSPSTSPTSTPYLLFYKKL
Pyruvate kinase PKM (Homo sapiens), sequence (P14618 whole entry, looked up): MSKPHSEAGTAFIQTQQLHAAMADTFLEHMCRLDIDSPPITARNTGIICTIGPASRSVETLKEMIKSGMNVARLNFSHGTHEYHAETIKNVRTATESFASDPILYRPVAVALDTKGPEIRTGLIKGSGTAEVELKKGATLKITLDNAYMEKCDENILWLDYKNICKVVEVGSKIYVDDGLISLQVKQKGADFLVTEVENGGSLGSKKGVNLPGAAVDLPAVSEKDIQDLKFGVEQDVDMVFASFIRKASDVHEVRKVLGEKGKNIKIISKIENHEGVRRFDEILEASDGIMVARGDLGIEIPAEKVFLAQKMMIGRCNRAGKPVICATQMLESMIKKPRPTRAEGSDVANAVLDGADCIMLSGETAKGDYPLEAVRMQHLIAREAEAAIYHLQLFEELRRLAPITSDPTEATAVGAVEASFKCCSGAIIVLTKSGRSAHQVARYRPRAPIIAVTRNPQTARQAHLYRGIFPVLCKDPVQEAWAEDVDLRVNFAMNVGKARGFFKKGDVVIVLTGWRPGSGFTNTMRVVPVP
Guanine nucleotide-binding protein G(i) subunit alpha-1 (Homo sapiens), sequence (P63096 whole entry, looked up): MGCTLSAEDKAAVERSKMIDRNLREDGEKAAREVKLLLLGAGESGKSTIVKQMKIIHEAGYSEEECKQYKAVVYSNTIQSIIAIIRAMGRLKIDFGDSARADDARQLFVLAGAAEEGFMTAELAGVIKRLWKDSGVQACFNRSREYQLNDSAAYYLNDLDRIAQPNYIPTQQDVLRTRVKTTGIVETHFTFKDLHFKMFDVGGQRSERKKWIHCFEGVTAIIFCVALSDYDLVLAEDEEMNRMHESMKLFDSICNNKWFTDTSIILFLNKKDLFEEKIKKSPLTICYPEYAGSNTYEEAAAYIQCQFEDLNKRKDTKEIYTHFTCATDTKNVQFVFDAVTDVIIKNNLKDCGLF
ATP-dependent 6-phosphofructokinase (Trypanosoma brucei brucei), sequence (O15648 whole entry, looked up): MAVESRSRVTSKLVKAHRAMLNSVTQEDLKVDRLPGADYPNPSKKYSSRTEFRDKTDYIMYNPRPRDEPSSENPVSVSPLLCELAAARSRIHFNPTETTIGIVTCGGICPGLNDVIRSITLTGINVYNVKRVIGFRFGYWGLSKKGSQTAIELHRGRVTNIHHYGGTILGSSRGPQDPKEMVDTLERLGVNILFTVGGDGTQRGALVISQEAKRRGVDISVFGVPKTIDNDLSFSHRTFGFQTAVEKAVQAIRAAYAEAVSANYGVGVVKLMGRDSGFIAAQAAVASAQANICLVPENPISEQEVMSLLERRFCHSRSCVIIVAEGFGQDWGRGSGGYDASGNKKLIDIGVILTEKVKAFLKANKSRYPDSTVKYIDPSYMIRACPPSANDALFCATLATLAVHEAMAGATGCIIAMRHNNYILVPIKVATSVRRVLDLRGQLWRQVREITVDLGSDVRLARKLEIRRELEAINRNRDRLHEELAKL

For `CCN(CC)CCC[C@H](C)Nc1ccnc2cc(Cl)ccc12`, the activity change, negative = inhibition in assay [1] (at 17.2 µM (top of the series)) was 13.4% (inactive); in [1] (at 38 µM (top of the series)), 1.88% (inactive); in assay [2] (at 17.2 µM (top of the series)) it was -9.2% (inactive); in assay [2] (at 38 µM (top of the series)), -24.9% (inactive); in assay [12] it was -0.708% (inactive). Also, the activity, negative = inhibition in assay [3] (at 17.2 µM (top of the series)) was 3.07% (inactive); in assay [3] (at 38 µM (top of the series)), 15.2% (inactive). For the same compound, the Potency in assay [4] is > 46 µM (inactive) and > 20.6 µM (inactive); in assay [5], > 46 µM (inactive) and > 20.6 µM (inactive); in [16] (parasite line A), 158 nM (active); in [16] (parasite line B), 316 nM (active); in assay [17] it was 11200 nM (active); in assay [18], 10000 nM (active). Besides, the Potency in assay [19] was 141 nM (active). Further, the Potency entry in assay [6], in [7], in assay [8] and in [14] was “inactive” each time. For the same compound, the compound was called inactive in [9], in assay [10], in [11], in [13] and in assay [15]. For the same compound, the max response was -15.4% in [12] (setting [21]) and -16% in assay [12] (setting [22]).
On to `C[C@@H](CN(C)C)CN1c2ccccc2CCc2ccccc21`, for which the activity change, negative = inhibition in [1] (at 17.2 µM (top of the series)) was 77.9% [activator] (active); in assay [1] (at 38 µM (top of the series)), 90.9% [activator] (active); in assay [12], -5.99% (inactive). Besides, the Potency result in assay [20], in assay [6], in assay [7], in assay [8], in [14] and in assay [18] was “inactive” each time. Moreover, the Potency entry in [19] is “inactive”. The activity, negative = inhibition in assay [3] (at 17.2 µM (top of the series)) was 1.59% (inactive); in [3] (at 38 µM (top of the series)) it was -7% (inactive); in assay [16] (at 12.8 µM (top of the series), parasite line A), -6.2% (inactive). Also, the call in assay [9], in assay [10], in assay [11], in [13] and in assay [15] was inactive. Also, the max response was -11.8% in assay [12] (setting [21]) and -16.4% in assay [12] (setting [22]).

Values taken from PubChem BioAssay (NCATS).
